In PubChem BioAssay AID2284364 (EPA ToxCast) one finds outcome data, which are given here for one compound.

For the assay, the target named is Peroxisome proliferator-activated receptor gamma (Homo sapiens) (UniProt P37231). The assay can be described thus: ERF_US_NR_hPPARG: Eurofins (ERF) Nuclear Receptor (NR) Cell Based Protein-Protein Interaction LeadHunter Assay for human Peroxisome Proliferator-activated Receptor-gamma (PPARg) Agonism. The protocol: ERF_US_NR_hPPARG is a cell-based, single-readout assay that uses extracted gene-proteins in a cell-line assay. Measurements were taken 5 hours after chemical dosing in a 384-well plate. See PPARgamma Human NHR Cell Based Agonist Protein-Protein Interaction Assay, DiscoverX.ERF_US_NR_hPPARG is an assay component calculated from the ERF_US_NR_hPPARG assay. It is designed to measure […] using a type of binding reporter as detected by scintillation counting with radiometry technology.Data from the assay component ERF_US_NR_hPPARG was analyzed at the assay endpoint, ERF_US_NR_hPPARG, in the positive analysis fitting direction relative to DMSO as the negative control and baseline of activity. Using a type of binding reporter, gain-of-signal activity can be used to understand changes in binding as they relate to gene PPARG. To generalize the intended target to other relatable targets, this assay endpoint is annotated to the nuclear receptor intended target family, where the subfamily is non-steroidal.
Cells were seeded in a total volume of 20 uL into white walled, 384-well microplates and incubated at 37C overnight prior to testing.Briefly, intermediate dilution of sample stocks was performed to generate 5X sample in assay buffer. 5 uL of 5X sample was added to cells and incubated at 37C for 300 minutes. […] The results are expressed as a percent efficacy of the control ligand.

SMILES strings stand for the structures. Calls of active or inactive are those of the source. How the source made its calls: active means hit-call score of the fitted dose curve at least 0.9, where 1 is the maximum; inactive means score below 0.9.

Sequence of Peroxisome proliferator-activated receptor gamma (Homo sapiens) (P37231 whole entry, looked up): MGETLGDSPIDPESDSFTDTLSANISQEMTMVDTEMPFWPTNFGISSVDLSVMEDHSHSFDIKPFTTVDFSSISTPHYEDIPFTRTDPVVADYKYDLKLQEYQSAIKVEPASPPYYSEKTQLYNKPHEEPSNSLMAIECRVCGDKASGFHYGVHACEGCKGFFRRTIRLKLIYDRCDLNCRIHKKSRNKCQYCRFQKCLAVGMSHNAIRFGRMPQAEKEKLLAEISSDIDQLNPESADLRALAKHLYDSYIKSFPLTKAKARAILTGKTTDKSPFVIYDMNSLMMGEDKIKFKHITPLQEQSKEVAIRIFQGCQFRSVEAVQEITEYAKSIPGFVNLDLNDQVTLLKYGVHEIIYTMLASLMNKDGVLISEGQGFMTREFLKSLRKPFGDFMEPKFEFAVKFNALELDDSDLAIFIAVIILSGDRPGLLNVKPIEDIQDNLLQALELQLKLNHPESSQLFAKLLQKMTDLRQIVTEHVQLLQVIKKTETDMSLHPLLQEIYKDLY

On to `O=S(=O)(O)C(F)(F)C(F)(F)C(F)(F)C(F)(F)C(F)(F)C(F)(F)C(F)(F)C(F)(F)F`, for which the compound was classed as inactive.
